Compounds with a hit are over-represented: about 2% of the library has one in this group of screens.
LEDGF integ inh: blocks HIV-1 LEDGF/p75-dependent DNA integration. TR-FRET IN-LEDGF/p75 DNA integration, Eu/Cy5. inhibition, % at 3.7 µM. 370,000 compounds, 0.64% hits. AID 743269;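 active means inhibition above the screen-wide mean plus 3 SD, cut at about 13% in these data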;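 further: signal is the Cy5 over europium emission ratio at 671 and 618 nm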
MBD2 inh: MBD2-methylated oligo binding inhibition; TR-FRET, MBD2 binding to methylated oligonucleotide; inhibition, % at 4.4 µM; 370,000 compounds, 0.31% hits; AID 686964; in the data active means inhibition above about 13%
Rin1 Abl inh: inhibitors of human Rin1-Abl protein interaction; inhibition, % at 7.35 µM; 360,000 compounds, 0.4% hits; P00519+Q13671; TR-FRET Rin1/Abl binding, biochemical; in the data active means inhibition above about 5%, passing the limit was not always enough
UHRF1 binding: blocks human UHRF1 binding to methylated DNA. inhibition, % at 4.4 µM. UHRF1 binding to methylated oligo, TR-FRET. 370,000 compounds, 0.75% hits; in the data active means inhibition above about 21%;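 further: UHRF1 SRA domain binding a hemimethylated CpG hairpin DNA probe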
Target sequence (Q96T88 whole entry, looked up, the tested form may be a part): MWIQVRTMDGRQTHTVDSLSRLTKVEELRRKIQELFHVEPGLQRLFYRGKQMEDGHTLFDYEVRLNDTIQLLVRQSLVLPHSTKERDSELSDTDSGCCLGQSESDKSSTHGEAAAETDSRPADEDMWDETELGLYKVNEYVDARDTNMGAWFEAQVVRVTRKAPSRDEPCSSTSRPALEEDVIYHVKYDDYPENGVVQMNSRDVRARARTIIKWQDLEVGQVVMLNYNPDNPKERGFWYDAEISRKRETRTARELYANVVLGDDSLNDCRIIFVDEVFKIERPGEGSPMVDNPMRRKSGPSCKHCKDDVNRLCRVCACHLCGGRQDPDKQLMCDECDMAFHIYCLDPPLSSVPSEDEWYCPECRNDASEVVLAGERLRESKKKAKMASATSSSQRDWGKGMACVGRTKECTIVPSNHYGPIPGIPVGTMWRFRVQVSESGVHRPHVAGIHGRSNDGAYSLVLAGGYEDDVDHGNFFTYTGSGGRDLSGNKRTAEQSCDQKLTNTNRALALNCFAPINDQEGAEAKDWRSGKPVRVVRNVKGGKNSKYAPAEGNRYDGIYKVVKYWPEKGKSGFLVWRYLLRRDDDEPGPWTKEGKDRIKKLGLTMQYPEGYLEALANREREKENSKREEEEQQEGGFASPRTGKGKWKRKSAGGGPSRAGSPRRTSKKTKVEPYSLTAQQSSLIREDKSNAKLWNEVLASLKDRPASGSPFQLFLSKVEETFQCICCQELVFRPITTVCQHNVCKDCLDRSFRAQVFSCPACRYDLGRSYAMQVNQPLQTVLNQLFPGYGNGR
TCR-CD3 inh: human TCR-CD3 binding inhibition; AID 651800; inhibition, % at 9.4 µM; TAMRA-labeled TCR probe fluorescence, biochemical; 360,000 compounds, 0.37% hits; in the data active means inhibition above about 19%;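 further: recombinant mutant TCR 2C K166C tagged with TAMRA read by polarization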
IN multimer act: HIV-1 integrase multimerization activation, counter-screen; 2,000 compounds, 17% hits; AID 1053131; shares compounds with LEDGF integ inh; activation, % at 7.7 µM; TR-FRET HIV-1 integrase multimerization, biochemical; in the data active means activation above about 8.9%
TR-FRET interf: optically interferes with TR-FRET readout in LEDGF counter-screen; shares compounds with LEDGF integ inh; 2,000 tested, under 10 active; inhibition, % at 7.7 µM; AID 1053135; TR-FRET optical interference counterscreen, HIV-1 IN multimerization;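 active means inhibition above the mean over all tested compounds plus 3 SD, which no compound reached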
LEDGF integ conf: confirmation of HIV-1 LEDGF/p75-dependent integration inhibitors. shares compounds with LEDGF integ inh. TR-FRET LEDGF/p75-dependent HIV-1 integration, biochemical. inhibition, % at 3.7 µM. 2,000 compounds, 36% hits; in the data active means inhibition above about 14%
Of the large screens only hits and unclear results are named; the others gave an inactive call (follow-up assays come after a bar, where shown).

CCCNC(=O)c1cc(C2CCCCN2C(=O)c2ccc(NC(C)=O)cc2)on1 (stereo not drawn)	none
CC1(C)CC(=O)C2=C(C1)OC1=C(C(=O)CC(C)(C)C1)C2c1ccc(O)cc1O	LEDGF integ inh 17 | IN multimer act inactive | TR-FRET interf inactive | LEDGF integ conf inactive
CC(=O)c1ccc(NC(=O)c2ccc3nc(-c4ccco4)c(-c4ccco4)nc3c2)cc1	none (no result: LEDGF integ inh, MBD2 inh, UHRF1 binding, TCR-CD3 inh)
COc1ccc(OC)c(NC(=O)c2ccc3c(c2)C(=O)N(CC2CCCO2)C3=O)c1 (stereo not drawn)	none
O=C(O)c1ccc2c(c1)S(=O)(=O)c1cc(N3CCN(c4ncccn4)CC3)ccc1C2=O	none
CN(C)c1ccc(N2C(=O)CSC2=S)cc1	LEDGF integ inh 21.4 | IN multimer act inactive | TR-FRET interf inactive | LEDGF integ conf inactive
Cn1c(N)c(S(=O)(=O)N2CCN(c3ccccc3)CC2)c(=O)n(C)c1=O	LEDGF integ inh 15 | IN multimer act inactive | TR-FRET interf inactive | LEDGF integ conf inactive
Cc1cc2c(c(=O)o1)[C@@]1(C(=O)N(C)c3c(Br)cccc31)C1=C(CCCC1=O)O2	none (no result: Rin1 Abl inh)
Nc1ccccc1SCC(=O)Nc1ccc(N2CCOCC2)cc1	LEDGF integ inh 18 | IN multimer act inactive | TR-FRET interf inactive | LEDGF integ conf inactive
Cc1nnc(N/N=C/c2ccc(-c3ccc(Br)cc3)o2)n1N	LEDGF integ inh 49.3 | IN multimer act inactive | TR-FRET interf inactive | LEDGF integ conf inactive
Cc1ccc(O)c(N=Cc2cc(Cc3ccccc3)cc([N+](=O)[O-])c2O)c1	LEDGF integ inh 19.4 | IN multimer act inactive | TR-FRET interf inactive | LEDGF integ conf 45.8
COc1ccc(S(=O)(=O)NC(=O)C2(C)CCN2C(=O)CCc2ccc(Cl)cc2Cl)cc1 (stereo not drawn)	none
O=C(/C=C/c1ccc(O)cc1)c1ccc(NC2=C(N3CCCCC3)C(=O)c3ccccc3C2=O)cc1	LEDGF integ inh 15 | IN multimer act inactive | TR-FRET interf inactive | LEDGF integ conf 30
Nc1cc(S(=O)(=O)N2CCCCC2)ccc1Oc1ccc(Cl)cc1	LEDGF integ inh 40 | IN multimer act inactive | TR-FRET interf inactive | LEDGF integ conf inactive
Cc1ccc(CN2CC(N3CCN(C)CC3)CS2(=O)=O)cc1 (stereo not drawn)	none
C/C(=C\C(=O)c1ccccc1)Nc1ccc(N2CCOCC2)cc1	LEDGF integ inh 22 | IN multimer act inactive | TR-FRET interf inactive | LEDGF integ conf inactive
COc1cc(NCCCCCCCN)c2ncccc2c1	none (no result: LEDGF integ inh, MBD2 inh, UHRF1 binding, TCR-CD3 inh)
CCc1nnc(NC(=O)CSc2nnc3nc(C)cc(C)n23)s1	none
CCOC(=O)[C@]12CCCCC/C=C\1N(CCc1ccc(Cl)cc1)C(=O)[C@H]2CC(=O)NCCc1ccccc1OC	LEDGF integ inh 18.0 (no result: Rin1 Abl inh, TCR-CD3 inh) | IN multimer act inactive | TR-FRET interf inactive | LEDGF integ conf inactive
COc1ccc(N2CCN(S(=O)(=O)c3ccc(OC)cc3)CC2)cc1	none
CCOc1cc(/C=C/C(=O)N(CC)CC(=O)NCc2cccs2)cc(Cl)c1OC	none
CC(C)=CCC/C(C)=C/CNC(=O)C[C@H]1C[C@H](C(=O)N2CCCCC2)[C@@]2(C)c3[nH]c4cc(CCC(=O)N(C)C)ccc4c3CCN2C1=O	none (no result: LEDGF integ inh, MBD2 inh, UHRF1 binding, TCR-CD3 inh)
Cc1cc(NC(=O)CC#N)n(-c2ccccc2)n1	LEDGF integ inh 16 | IN multimer act inactive | TR-FRET interf inactive | LEDGF integ conf inactive
CC(=O)NC(c1ccco1)c1cc(Cl)c2ccc(Cl)nc2c1O (stereo not drawn)	LEDGF integ inh 44 | IN multimer act inactive | TR-FRET interf inactive | LEDGF integ conf inactive
COc1ccc(NC(=O)NC2CCCc3ccccc32)c(OC)c1 (stereo not drawn)	none
COC[C@H]1CCCN1c1ccc2c(c1)OCCCN(C1CC1)S2(=O)=O	none (no result: Rin1 Abl inh, TCR-CD3 inh)
CCOC(=O)C1CCN(C(=O)Cn2nc(C)n3c(cc4cc(F)ccc43)c2=O)CC1	none
Cc1cccc(C)c1CC(=O)N1CCOCC1	none
O=C1C=C(Nc2cccnc2)c2ccccc2C1=O	LEDGF integ inh 29 | IN multimer act inactive | TR-FRET interf inactive | LEDGF integ conf 55
NC(c1csc(Nc2ccc(C(F)(F)F)cn2)n1)C1CCCCC1 (stereo not drawn)	LEDGF integ inh 18 | IN multimer act inactive | TR-FRET interf inactive | LEDGF integ conf inactive
COc1cccc2c(SCC(=O)N/N=C/c3ccccc3)cc(C)nc12	none
O=S(=O)(Nc1nc2ccccc2nc1NCc1ccco1)c1ccc(Cl)cc1	none
CC(NC(=O)CN(Cc1ccccc1)S(=O)(=O)c1ccccc1)c1cccnc1 (stereo not drawn)	none
COc1ccc(Nc2nc(NN)nc(Nc3ccc(OC)cc3)n2)cc1	none
COC1=CC(=O)C(C2CC(=O)c3c(O)cc(O)cc3O2)=CC1=O (stereo not drawn)	LEDGF integ inh 46 | IN multimer act 46 | TR-FRET interf inactive | LEDGF integ conf 24
OCCNc1ncnc2c1ncn2[C@H]1CN(Cc2ccco2)C[C@@H](CO)O1	none
S=C(Nc1ccc(N2CCOCC2)cc1)Nc1ccc2nc(-c3ccco3)c(-c3ccco3)nc2c1	LEDGF integ inh 27 | IN multimer act 18 | TR-FRET interf inactive | LEDGF integ conf 51
O=C(Cn1cnc2c(nnn2-c2ccccc2)c1=O)NCc1ccc(F)cc1	LEDGF integ inh 15.2, UHRF1 binding 32.5 | IN multimer act inactive | TR-FRET interf inactive | LEDGF integ conf inactive
COC(=O)c1ccccc1NCc1cc(=O)oc2cc(O)c(O)cc12	LEDGF integ inh 20.9 | IN multimer act inactive | TR-FRET interf inactive | LEDGF integ conf 33.7
O=C(NNC(=O)C1CCCCC1)c1ccc(Br)cc1	LEDGF integ inh 15 | IN multimer act inactive | TR-FRET interf inactive | LEDGF integ conf inactive
CCOc1ccccc1OCC(=O)NNC(=O)Cn1cnc2c1c(=O)n(C)c(=O)n2C	LEDGF integ inh 14.5 | IN multimer act inactive | TR-FRET interf inactive | LEDGF integ conf inactive
CC(=O)N1CCOc2ccc(S(=O)(=O)NCCc3ccc(Cl)cc3)cc21	none
CCOC1=CC2=C(C(=O)C(Cl)=CC2=O)[C@@H]2CN(S(=O)(=O)c3ccc(C)cc3)[C@@H](c3ccccc3)[C@H]12	LEDGF integ inh 19 | IN multimer act inactive | TR-FRET interf inactive | LEDGF integ conf 26
CC(OC(=O)CNC(=O)c1ccc2ccccc2c1)C(=O)N(C)C1CCCCC1 (stereo not drawn)	none
CCC(=O)Nc1nc2ccccc2n1Cc1ccc(C)cc1	LEDGF integ inh 14 | IN multimer act inactive | TR-FRET interf inactive | LEDGF integ conf inactive
CCC(C(=O)Nc1ccccn1)c1ccccc1 (stereo not drawn)	LEDGF integ inh 14.2 | IN multimer act inactive | TR-FRET interf inactive | LEDGF integ conf inactive

Screens (PubChem BioAssay)
